Structures are written as SMILES. Out of some 310,000 compounds screened, about 2,600 (0.84%) were called active. The sample as a whole holds a higher share of actives than the screen did. A number with no mark means an inactive call.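 How the source made its calls: active means fluorescence ratio B-score at or below minus 3 SD of library scores, with starting-brightness B-score within 2 SD (cut at about -4.2 in these data); inactive means the rest.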

For the test, the target named is Inward rectifier potassium channel 2 (Mus musculus) (UniProt P35561). Nature of the test: blocks the mouse Kir2.1 inward-rectifier potassium channel (AID 1672).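 Further: channel flux triggered by added potassium and thallium sulfate stimulus; B-score of peak minus minimum fluorescence over baseline after thallium stimulus; more negative B-score means stronger Kir2.1 block with less thallium influx.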 The settings on record: HEK293-Kir2.1, FluxOR thallium flux fluorescence; at 10 µM; stronger effect = lower value.
Sequence of Inward rectifier potassium channel 2 (Mus musculus) (P35561 whole entry, looked up): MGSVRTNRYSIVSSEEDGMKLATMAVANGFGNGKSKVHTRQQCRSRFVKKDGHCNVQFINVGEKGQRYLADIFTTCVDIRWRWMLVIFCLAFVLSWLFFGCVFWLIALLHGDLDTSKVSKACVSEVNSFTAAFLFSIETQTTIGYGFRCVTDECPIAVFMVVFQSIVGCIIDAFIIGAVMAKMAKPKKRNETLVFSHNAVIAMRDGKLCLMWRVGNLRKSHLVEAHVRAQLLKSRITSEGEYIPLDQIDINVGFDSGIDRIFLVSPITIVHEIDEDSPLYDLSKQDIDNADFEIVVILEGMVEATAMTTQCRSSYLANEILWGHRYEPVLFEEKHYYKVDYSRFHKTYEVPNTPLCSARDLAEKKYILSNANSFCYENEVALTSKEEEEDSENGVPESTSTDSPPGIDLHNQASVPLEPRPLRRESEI
`CCN1CCN(c2ccc(S(=O)(=O)N3CCCCC3)cc2NC(=O)c2cccc(NC(C)=O)c2)CC1`: the B-score is 0.95. In the case of `CCN(CC)c1ccc(S(=O)(=O)N2CCCCC2)cc1NC(=O)C1=COCCO1`, the B-score is 1.68. Consider `COc1ccc(S(=O)(=O)N2CCCCC2)cc1NC(=O)COc1ccccc1`, for which the B-score was 0.95.

Consider `CC(CCc1ccc(O)cc1)NCc1ccc(Cl)cc1Cl` (stereo not drawn), for which the B-score was -1.22. Turning to `NC(N)=Nc1nc(-c2ccccc2)c2cc(Cl)ccc2n1`, the B-score is -10 (active). For `CN(CC(=O)Nc1cccc(F)c1)C(=O)C1=COCCO1`, the B-score was -0.96.

On to `O=C1[C@H]2[C@@H](c3ccc(F)cc3)N3C(=O)N(c4ccc(C(F)(F)F)cc4)C(=O)[C@@]3(Cc3ccccc3)[C@H]2C(=O)N1C1CCCCC1`, for which the B-score is -0.87. As for `C[C@@H](NC(=O)OC(C)(C)C)c1nnc(S(=O)(=O)Cc2ccccc2)o1`, the B-score was -6.48 (active).

`Cc1nc2c(c(C)nn2-c2ccccc2)c(C)c1C`: the B-score was -0.74.

For `CC(=O)N1C(C)c2ccccc2C(C)(C)CC12CCCCC2` (stereo not drawn), the B-score is -6.43 (active). The figure for `CC1CN(CCCOc2ccccc2-c2ccccc2)CC(C)O1` (stereo not drawn) is -4.04; for `COc1ccccc1NC(=O)COC(=O)c1ccccc1SCC(=O)N1CCCC1` it is 1.77; for `Cc1ccc(-c2csc(NC(=O)C3=COCCO3)n2)cc1C` it is 0.03. For the compound `CC1CCN(C(=O)c2ccc3c(c2)NC(=O)CN3)CC1`, the B-score was -1.15.

Turning to `O=C(CSc1nc(=O)n2ccccc2n1)Nc1ccc2c(c1)OCCO2`, the B-score was 0.08. Turning to `OCCNCCOc1ccc(Cl)c(Cl)c1`, the B-score is 0.04. Turning to `Cc1ccc(OCC(=O)OC(C)CN(C)Cc2ccccc2)cc1` (stereo not drawn), the B-score was 0.74.

As for `Cc1cc(C)c(S(=O)(=O)c2ccc(F)cc2C)c(=O)[nH]1`, the B-score was 0.31.

Regarding `CCN1C(=O)[C@@H]2[C@@H](c3ccc(-c4cccc(Cl)c4)cc3)N3CCC[C@@]3(C(=O)OC)[C@@H]2C1=O`, the B-score was 0. The figure for `O=C(c1ccc(NS(=O)(=O)c2ccc3[nH]c(=O)[nH]c3c2)cc1)N1CCCCC1` is -0.24; for `COc1ccc(F)c(-c2nc(CN3CCC(c4ccccc4)CC3)c(C)o2)c1` it is -6.63 (active).

For `N#Cc1cccc(Nc2c3c(nc4ccccc24)CCCC3)c1`, the B-score was -0.49. The figure for `CSc1nc2ccccc2c(=O)n1Cc1ccc(F)cc1` is -0.15. The result for `CSc1c(SCc2ccccc2)cnn(Cc2ccccc2)c1=O` reads -5.77 (active); that for `CC(O)C(NS(=O)(=O)c1ccc(Cl)cc1)C(=O)OCc1cc([N+](=O)[O-])cc2c1OCOC2` (stereo not drawn), -0.06.

For the compound `COc1ccc(Cl)cc1NC(=O)CN(C)C(=O)c1cc(-c2cccs2)nn1-c1ccccc1`, the B-score is -0.85.

Regarding `O=C(c1ccc(Cl)s1)N(Cc1nnc(-c2ccccc2Cl)o1)C1CC1`, the B-score is 1.76. For `COc1cc(C(=O)N(C)Cc2cccc(OC)c2OC)ccc1OCC(=O)Nc1cccc(C(F)(F)F)c1`, the B-score is 1.36. Consider `CC(=O)N(C1=C(Cl)C(=O)c2ccccc2C1=O)c1ccc(C(=O)O)cc1`, for which the B-score is -11 (active). The result for `CCOc1ccc(S(=O)(=O)NCCC(=O)N2CCCCCCC2)cc1` reads -0.07. The figure for `CN(CC(=O)NCc1cccnc1)S(=O)(=O)c1cc(Cl)ccc1Cl` is 0.05. `CC12CCC(=O)N1C(C(=O)NCCN1C(=O)S/C(=C\c3ccccc3F)C1=O)CS2` (stereo not drawn): the B-score was 1.85. Turning to `C/C(=N\NC(=O)COc1ccc(C)cc1[N+](=O)[O-])c1ccc2c(c1)OCCO2`, the B-score is 0.54. Regarding `O=C(CSc1nnc(-c2cccs2)n1Cc1ccco1)c1ccc2c(c1)OCO2`, the B-score was -4.78 (active). `COc1cccc(CN(C)CC2CCCN(CCc3ccc(Cl)cc3)C2)c1OC` (stereo not drawn): the B-score is -8.2 (active). As to `COc1cccc(CN(C)C(=O)CC23CC4CC(CC(C4)C2)C3)c1OC`, the B-score is 0.01.

With `COc1ccccc1-c1nc(SC)n[nH]1`, the B-score is 0.18. The figure for `O=C(Oc1ccc(-c2nnco2)cc1)c1ccc(F)c(S(=O)(=O)N2CCOCC2)c1` is 0.69. Consider `O=C(NCCc1c[nH]c2ccccc12)c1cccc(Br)c1`, for which the B-score was -0.14.

As for `COc1ccccc1CC(=O)NCCc1c[nH]c2ccccc12`, the B-score was -0.19.

Take `COc1cccc(CN(C)CC(=O)Nc2ccccc2C(=O)Nc2ccccc2)c1`: the B-score is 0.2. With `Cc1c(Cl)cccc1NC(=S)NCC(O)c1ccccc1` (stereo not drawn), the B-score is -4.47 (active).

As for `CC(C)CN(C(=O)c1ccc2c(c1)OCO2)C1CCS(=O)(=O)C1` (stereo not drawn), the B-score is -2.25. For the compound `Nc1ccccc1Sc1ccc(C(F)(F)F)cc1[N+](=O)[O-]`, the B-score is -2.03. With `O=C(NCCCc1ccccc1)C(=O)NCC1OCCN1S(=O)(=O)c1ccccc1` (stereo not drawn), the B-score was 0.45. The figure for `O=C(/C=C/c1ccc(Cl)c([N+](=O)[O-])c1)c1cccnc1` is -0.86. With `O=C(NC(Cc1ccccc1)C(=O)N1CCCC(C(F)(F)F)C1)c1ccccc1` (stereo not drawn), the B-score was -0.03. As for `COc1ccc(NC(=O)CSc2nnc(Cc3ccccc3)c(=O)n2N)cc1`, the B-score is -1.28.

In the case of `COc1cccc(CNCCc2c[nH]c3ccccc23)c1OCc1ccccc1F`, the B-score was -12 (active). In the case of `O=C(NCCc1c[nH]c2ccccc12)C1CCN(Cc2ccc(Br)cc2)CC1`, the B-score is -5.88 (active). The result for `COc1ccccc1CN(C)C(=O)C1(c2ccc(Cl)cc2)CC1` reads -7.43 (active). The result for `COc1ccccc1OCCCCCCN1CCN(C)CC1` reads 1; that for `CC(=O)c1ccc(S(=O)(=O)NC2CC(=O)N(c3ccc4c(c3)OCCO4)C2)cc1` (stereo not drawn), 2.09; that for `COc1ccc(Cl)cc1NC(=O)CN1CCN(C(=O)N2CCOCC2)CC1`, -2.11. Turning to `Cc1ccc(NC(=S)N(CCCN2CCC(C)CC2)Cc2ccco2)cc1`, the B-score is -0.74.

`CN(C(=O)c1cc2c(=O)n3ccccc3nc2s1)C1CCCCC1`: the B-score was -0.51. Consider `CC1CCN(C(=O)COC(=O)c2cc(S(=O)(=O)N3CCOCC3)ccc2Cl)CC1`, for which the B-score was -1.43. `CCCCCCCCn1c2c(c(=N)c3c1CCC3)CCCC2`: the B-score was -14.8 (active). For `CCOC(=O)CN1C(=O)C(=O)c2cc(C)ccc21`, the B-score was -1.78.

Take `CCC(C)NC(=O)c1ccc(N2CCC3(CC2)OCCO3)c([N+](=O)[O-])c1` (stereo not drawn): the B-score was 0.4. `Cc1ccc2nc(SCC(=O)N3CCN(c4ccccc4)CC3)nc(=O)n2c1`: the B-score was -0.66.

`CCOC(=O)c1c(C)[nH]c(C(=O)OCC(=O)N2CCCC2=O)c1C`: the B-score was -0.25. The result for `CCCCCCCCCCCCN1[C@@H](CC(C)=O)c2cc(F)cc(F)c2S1(=O)=O` reads 1.64; that for `C=CCN(c1ccc(Cl)cc1)S(=O)(=O)c1cccc(C(=O)OCC(=O)N(C)C)c1`, -4.24 (active). The figure for `COc1ccc(CCNCc2c(-c3ccccc3)n(C)c3ccccc23)cc1` is -10.9 (active).

For `COCCNC(=O)COc1ccc(N(C)S(=O)(=O)c2ccc3ccccc3c2)cc1`, the B-score was -5.91 (active). For `C=CCc1cc(S(=O)(=O)c2ccc(O)c(CC=C)c2)ccc1O`, the B-score is -6.7 (active).

In the case of `Cc1ccc(-n2c(Cc3cccs3)nnc2SCC(=O)OC(C)C)cc1`, the B-score is -2.12.

Turning to `CC(=O)Nc1ccc(NC(=O)CSC2=NS(=O)(=O)c3ccccc3N2)cc1`, the B-score is 1.78.

On to `Cc1ccc(S(=O)(=O)NC(C)C(=O)NCc2ccc(Cl)cc2)cc1` (stereo not drawn), for which the B-score was 1.6. Take `COc1cc(/C=N/O)cc(Br)c1OCc1cccc(Cl)c1`: the B-score is -0.84.

Turning to `COc1ccccc1C(=O)NC(CCSC)C(=O)N1CCN(C/C=C/c2ccccc2)CC1` (stereo not drawn), the B-score is -1.22. On to `CCCc1cc(=O)[nH]c(SCC(=O)c2c(N)n(CC(C)C)c(=O)n(C)c2=O)n1`, for which the B-score is 0.93. `CCCCC(=O)NCc1ccc(F)cc1`: the B-score was 0.15. On to `CCCCOC(=O)CNc1nnc(SCC(=O)OCC)[nH]c1=O`, for which the B-score was -5.69 (active). Consider `COc1ccccc1NS(=O)(=O)c1ccc(C(=O)N2CCN(c3ccccc3O)CC2)cc1`, for which the B-score was -0.57. For the compound `CC(O)CNCCOc1cccc(Oc2ccccc2)c1` (stereo not drawn), the B-score is -2.96.

For `O=C(Nc1ccc(-c2cscn2)cc1)C1CCCN(Cc2ccc(CO)o2)C1` (stereo not drawn), the B-score was -0.77.

With `O=C(NCc1ccccn1)Nc1ccc(Cl)cc1`, the B-score is 0.46. For the compound `COc1ccc(NS(=O)(=O)c2ccc(C)c(C(=O)N(C)Cc3ccc(OC)cc3OC)c2)cc1`, the B-score is 0.75. `CC1CN(C(=O)COC(=O)c2cccc(NS(=O)(=O)c3ccccc3)c2)CC(C)O1` (stereo not drawn): the B-score was -4.76 (active).

For the compound `COc1cc(-c2nnc(NC(=O)C3=COCCO3)o2)cc(OC)c1OC`, the B-score is 0.99. For `O=C(O)C1C2C=CC(C2)C1C(=O)NCc1ccccc1` (stereo not drawn), the B-score was -0.26. For `CC(C)Oc1ccc(S(=O)(=O)N2CCOCC2)cc1NC(=O)C1CSC2(C)CCC(=O)N12` (stereo not drawn), the B-score is -0.2.

Take `Cc1nc(N)[nH]c(=O)c1Oc1cccc(C(F)(F)F)c1`: the B-score was 0.08. In the case of `COCC(C)NCc1cc(Br)ccc1OC` (stereo not drawn), the B-score is 1.7. Turning to `O=C(Nc1ccc(OC(F)(F)F)cc1)c1ccc2c(c1)no[n+]2[O-]`, the B-score is 0.38.

On to `COc1ccc(Cn2nnc3c(=O)[nH]c(C4CCN(C(=O)c5ccccc5Cl)CC4)nc32)cc1`, for which the B-score is 1.59. The figure for `O=C(NC(Nc1nc2ccc([N+](=O)[O-])cc2s1)(C(F)(F)F)C(F)(F)F)c1ccccc1` is -10.5 (active); for `O=Cc1ccc(Oc2cccc(C(F)(F)F)c2)nc1` it is 0.35; for `CC(=O)N1CCN(C(=O)c2cc(-c3ccc(C)o3)nc3ccccc23)CC1` it is 0.63.

Regarding `O=C(NC1CCCC1)C1CCN(C(=O)Nc2cccc(Cl)c2)CC1`, the B-score is -1.63. Regarding `CCCCCCCCCCOC(=O)Cn1c(COc2ccc(C)cc2)[n+](C)c2ccccc21`, the B-score is -17.5 (active). Consider `C=CCOc1cccc(C2C(C(=O)c3ccc(C)o3)=C(O)C(=O)N2c2nnc(C)s2)c1` (stereo not drawn), for which the B-score was -2.11. With `O=S(=O)(ON(c1ccccc1)S(=O)(=O)c1ccccc1)c1ccccc1`, the B-score was -1.37.

In the case of `Cc1cc(=O)oc2cc(NC(=O)C(C)Oc3ccccc3)ccc12` (stereo not drawn), the B-score is 0.76. For the compound `CCCCn1c(N)c(N(CCOC)C(=O)c2sc3ccccc3c2Cl)c(=O)[nH]c1=O`, the B-score was -0.1. As to `CCN(CC(=O)Nc1cc(Cl)ccc1C)C(=O)Cn1c(=O)cnc2ccccc21`, the B-score is -0.02.

For the origin of these results see PubChem BioAssay AID1672 (Johns Hopkins Ion Channel Center, 2009).
